HEK cytotox: cytotoxic compounds in HEK 293 cells; HEK 293 viability, ATP luminescence (CellTiter-Glo), 48-72 h; Potency, µM (titrated, usually from 115 µM), actives largely listed as inhibitors; actives 6.6% (n = 94,000); note: nearly all actives have a fitted effect of over 60% in size
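Luminescence from cellular ATP, measured with CellTiter-Glo, indicates HEK 293 viability. Cells plated at 250 cells/well are treated with compound for 48 or 72 hr at 37 degree Celsius before reagent addition.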
NPR1 antag: antagonists of human natriuretic peptide receptor Npr1. HEK293 hNpr1 GloSensor cGMP, ANP-stimulated luminescence. Potency, µM (doses to about 46.3 µM), hits mostly inhibitors. P16066. AID 1347048. actives 1.6% (n = 76,000); calls by dose curve; note: nearly all actives have a fitted effect of over 60% in size
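HEK293 cells stably expressing human Npr1 and cGMP GloSensor pGS-40F, loaded 2 h with 2% GloSensor reagent, given compound 30 min at room temperature. Luminescence read before and 20 min after 0.1 nM hNppA.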
3T3 cytotox: NIH 3T3 cell cytotoxicity; actives 4.3% (n = 94,000); Potency, µM (doses to about 96.7 µM), most hits filed as inhibitors; NIH 3T3 viability, CellTiter-Glo ATP luminescence, 48-72 h; note: nearly all actives have a fitted effect of over 55% in size
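ATP-dependent luminescence (CellTiter-Glo) served as the viability signal for NIH 3T3 cells treated with compound for 48 or 72 hr at 37 °C.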
Luciferase inh: blocks purified firefly luciferase enzyme activity. P08659. purified P. pyralis luciferase, luminescence, biochemical. Potency, µM (highest dose often 115 µM), actives largely listed as inhibitors. actives 2.5% (n = 76,000); note: nearly all actives have a fitted effect of over 65% in size
Target sequence (P08659 whole entry, looked up): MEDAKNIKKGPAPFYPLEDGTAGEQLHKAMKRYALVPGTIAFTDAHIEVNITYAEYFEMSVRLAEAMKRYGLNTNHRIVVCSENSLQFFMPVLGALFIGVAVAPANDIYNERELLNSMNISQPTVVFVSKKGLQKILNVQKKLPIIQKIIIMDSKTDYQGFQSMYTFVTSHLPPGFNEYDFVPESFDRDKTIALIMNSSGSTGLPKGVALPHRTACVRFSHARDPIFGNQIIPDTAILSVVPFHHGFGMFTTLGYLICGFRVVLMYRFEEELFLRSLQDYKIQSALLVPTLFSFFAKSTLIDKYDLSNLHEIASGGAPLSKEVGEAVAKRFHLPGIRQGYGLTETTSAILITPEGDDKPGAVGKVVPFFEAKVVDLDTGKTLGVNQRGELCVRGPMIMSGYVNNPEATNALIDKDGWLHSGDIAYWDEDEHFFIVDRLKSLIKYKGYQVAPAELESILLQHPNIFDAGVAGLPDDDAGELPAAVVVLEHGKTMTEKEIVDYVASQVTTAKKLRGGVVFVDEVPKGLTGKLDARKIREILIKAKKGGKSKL
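Purified P. pyralis luciferase (10nM final) in 50mM Tris acetate pH 7.5, 10mM Mg acetate, 0.01% Tween-20, 0.05% BSA with 10uM D-luciferin and 10uM ATP. Compounds titrated qHTS. Luminescence imaged on CCD.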
A number is an active result; ! = a repeat was not active. Compounds with a hit are over-represented: about 11% of the library has one in this group of screens. Unless noted, calls come from the whole dose curve; as a rule, active = well fitted curve in the direction sought with a large enough effect; inconclusive = small, poorly fitted or top-dose-only effect, or another doubt; inactive = no such curve, though single readings can be large; an effect the other way counts as inactive or inconclusive.

`COc1ccccc1-c1cccc(CN2CCCC(C(=O)Nc3cccc(Cl)c3)C2)c1` (stereo not given) gave HEK cytotox 25.1µM and 3T3 cytotox 15.8µM.
`CC1(C)[C@H](Cc2cc(CCO)on2)C[C@@H]1NCc1ccncc1` gave HEK cytotox inconclusive, NPR1 antag inactive, 3T3 cytotox inconclusive and Luciferase inh inactive.
Cc1ccc(OCc2nc(C3CCCCN3C(=O)NCc3ccc(F)cc3)no2)cc1 (stereo not given) was read as HEK cytotox inconclusive, NPR1 antag inactive, 3T3 cytotox inconclusive and Luciferase inh inactive.
`Cc1noc(C)c1[S+](=O)([O-])N1CCCN(c2ccc3nnc(-c4ccccc4)n3n2)CC1` gave HEK cytotox 79µM and 3T3 cytotox inactive.
Screening O=C(NCc1cccc(C(F)(F)F)c1)C1CCCN(Cc2cccc(-c3ccc(F)cc3F)c2)C1 (stereo not given) returned HEK cytotox 35.5µM and 3T3 cytotox inconclusive.
Cn1ncc2c(C(=O)N3CCCC3)cc(-c3ccccc3C(F)(F)F)nc21 was read as HEK cytotox inactive and 3T3 cytotox inactive.
`O=C1NC(=NC2CCCC2)C2(CCN(Cc3cccnc3)C2)N1c1cc(F)cc(F)c1` (stereo not given) gave HEK cytotox inactive and 3T3 cytotox 32µM.
For COc1ccc(NC(=O)Cn2c(C)cc3nc4n(c(=O)c32)CCCC4)cc1Cl the results were HEK cytotox inactive, NPR1 antag inactive, 3T3 cytotox inactive and Luciferase inh inactive.
For CNC(=O)C1CCCN(c2nccc(Nc3ccccc3OC)n2)C1 (stereo not given) the results were HEK cytotox inconclusive and 3T3 cytotox inactive.
For COc1ccc(C(=O)N2CCCC(N3C(=O)c4c(c(C)nn4-c4ccccc4)C3C)C2)cc1 (stereo not given) the results were HEK cytotox inconclusive and 3T3 cytotox 14µM.
`COc1ccc(F)cc1-c1ccc(CN2CCCCC2C(=O)NC(C)CCc2ccccc2)cc1` (stereo not given) gave HEK cytotox 25.1µM and 3T3 cytotox inconclusive.
For COc1cccc(C(=O)N2CCC(Cc3nc(C(C)C)no3)CC2)c1 the results were HEK cytotox inconclusive, NPR1 antag inactive, 3T3 cytotox inconclusive and Luciferase inh inactive.
`COc1cc(C)c(CN2CCCn3nc(C(=O)N4CCCC4)cc3C2)cc1C` gave HEK cytotox 45µM, NPR1 antag inactive, 3T3 cytotox 45µM and Luciferase inh inactive.
`COc1ncccc1-c1cnc2n[nH]c(-c3ccc(F)cc3C)c2n1` gave HEK cytotox inconclusive, NPR1 antag inactive, 3T3 cytotox 31.6µM and Luciferase inh inactive.
For COCCCn1c(=O)c(C(=O)Nc2cccc(Cl)c2)nc2cccnc21 the results were HEK cytotox inconclusive and 3T3 cytotox inactive.
For O=C(c1cccc(Cl)c1)N1CCc2nc(-c3ccc(Cl)cc3)nc(-c3ccccc3)c2C1 the results were HEK cytotox inconclusive, NPR1 antag inactive, 3T3 cytotox inconclusive and Luciferase inh inconclusive.
CC1=C[C@@H](CNC2CCN(C)CC2)[C@H](C(C)C)C[C@H]1Cc1nc2ccc(F)cc2[nH]1 was read as HEK cytotox 70.8µM, NPR1 antag inactive, 3T3 cytotox inconclusive and Luciferase inh inactive.
`CN(Cc1ccccc1)C(=O)c1ccc2c(c1)NC(C)(CNCc1ccccc1)CO2` (stereo not given) gave HEK cytotox inconclusive, NPR1 antag inactive, 3T3 cytotox 89.1µM and Luciferase inh inactive.
COc1ccc(NC(=O)c2cc(-c3ccc[nH]3)n[nH]2)c(OC)c1 was read as HEK cytotox inconclusive, NPR1 antag inactive, 3T3 cytotox inactive and Luciferase inh 20µM.
Screening CCn1ncc(N2CCCC(CC(=O)NCc3ccccc3)C2)cc1=O (stereo not given) returned HEK cytotox inconclusive, NPR1 antag inactive, 3T3 cytotox inactive and Luciferase inh inactive.
Screening O=c1n(-c2ccc(Cl)cc2)nc2n1CCN(Cc1ccccc1)C2 returned HEK cytotox inconclusive and 3T3 cytotox 8.9µM.
CCn1ccnc1CN(C)C(=O)c1cc(-c2cnc(N)nc2)nc2c(C)cccc12 was read as HEK cytotox inactive, NPR1 antag inactive, 3T3 cytotox inactive and Luciferase inh inactive.
`O=C(N[C@H]1CCN2C(=O)c3ccccc3NC(=O)[C@H]12)c1cnccn1` gave HEK cytotox inactive, NPR1 antag inactive, 3T3 cytotox inactive and Luciferase inh inactive.
Screening COc1cccc(-c2ccc(C(=O)NCCNC(=O)Cc3ccc(F)cc3)cc2)c1 returned HEK cytotox 89µM and 3T3 cytotox inconclusive.

Screening results: PubChem, National Center for Advancing Translational Sciences (NCATS)
